Among the data in PubChem BioAssay (NCI) are growth inhibition values, retold here.

Compounds without any hit were thinned out: in the full panel of roughly 79,000, 15% have a hit. A number with no mark means an inactive call. The source made the active and inactive calls. Rule as the data show it: active = growth inhibition above about 70%; inactive = the rest.

Experiment [1] can be described thus: NCI Yeast Anticancer Drug Screen. Data for the rad50 strain (AID 155).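 Also: 0% = growth of vehicle-only cultures of the same strain.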 Particulars: S. cerevisiae rad50 strain growth inhibition; at 50.0 µM; active compounds read high. Summed up:
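Relative growth inhibition (compound vs vehicle) was measured in yeast with a defined repair-gene alteration.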

The nature of experiment [2]: NCI Yeast Anticancer Drug Screen. Data for the mec2-1 strain (AID 157). Particulars: S. cerevisiae mec2-1 strain, at 50.0 µM, active compounds read high. Summed up: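 Readout is yeast growth inhibition, normalised to vehicle-treated controls, in the mec2-1 strain exposed to compound.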
Experiment [3] in a line: NCI Yeast Anticancer Drug Screen. Data for the sgs1 mgt1 strain (AID 161).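 Also: 0% = growth of cultures given vehicle only.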 To be noted: S. cerevisiae sgs1 mgt1 strain, at 50.0 µM, active compounds read high. Summed up:
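Growth of a repair-deficient yeast mutant was monitored after compound treatment and expressed as inhibition relative to vehicle-treated cultures.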

Experiment [4] can be described thus: NCI Yeast Anticancer Drug Screen. Data for the cln2 rad14 strain (AID 165).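 Also: 0% = growth equal to vehicle treated cultures.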 Particulars: S. cerevisiae cln2 rad14 strain, at 50.0 µM, active compounds read high. Summed up: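 Relative to vehicle controls, growth inhibition of compound-treated cln2 rad14 yeast was recorded.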
Experiment [5] is described as follows: NCI Yeast Anticancer Drug Screen. Data for the bub3 strain (AID 167). To be noted: S. cerevisiae bub3 mutant strain, at 50.0 µM, active compounds read high. Summed up: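 Screening used yeast with an engineered genetic alteration affecting cell cycle control. Compound-exposed cultures were compared with vehicle cultures, and reduced growth was taken as inhibition.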

Experiment [6] is described as follows: NCI Yeast Anticancer Drug Screen. Data for the mlh1 rad18 strain (AID 175). Particulars: S. cerevisiae mlh1 rad18 strain growth inhibition; at 50.0 µM; active compounds read high. Summed up: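 Test agents were incubated with a yeast strain of defined genotype (DNA damage repair defect). Inhibition of growth was derived by comparison with vehicle-exposed cultures.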

Regarding `CN(C)CC1CCC/C1=N/OC(=O)c1ccccc1` (stereo not given), the growth inhibition is 6.85% in experiment [1]; -6.7% in experiment [2]; -20% in experiment [3]; -17.9% in experiment [4]; -6.4% in experiment [5]; 16.9% in experiment [6].
On to `OC1(c2ccccc2)c2ccccc2NC2=NCCN21` (stereo not given), for which the growth inhibition is -14.7% in experiment [1]; -12.4% in experiment [2]; -10.7% in experiment [3]; -10.5% in experiment [4]; -45.9% in experiment [5]; -16.9% in experiment [6].
For the molecule `NC(=O)C(Cc1ccccc1Cl)c1ccccc1` (stereo not given), the growth inhibition in experiment [1] was -7.6%; in experiment [2] it was -2.9%; in experiment [3] it was -2.75%; in experiment [4], -43%; in experiment [5], -8.35%; in experiment [6], 12.7%.
As to `CN(C)NC1=C([N+](=O)[O-])C=NN(c2ccccc2)C1`, the growth inhibition in experiment [1] is 15%; in experiment [2], -1.15%; in experiment [3], 13.4%; in experiment [4], 19.4%; in experiment [5] it was 22.1%; in experiment [6] it was 51.6%.
`COc1cc2c(C)cc(O)cc2c2cc(O)c(C)cc12`: the growth inhibition in experiment [1] is 22.6%; in experiment [2], -1.55%; in experiment [3] it was -10.3%; in experiment [4], -5.9%; in experiment [5], -9.9%; in experiment [6], 91.8% (active).
Turning to `S=c1nn[nH]n1-c1cccc2ccccc12`, the growth inhibition in experiment [1] was 4.7%; in experiment [2] it was 1.9%; in experiment [3] it was -4.65%; in experiment [4], 2.6%; in experiment [5], -10.8%; in experiment [6] it was -3.8%.
As for `O=C(NC(=O)c1c(F)cccc1F)Nc1cccc(C(F)(F)F)c1`, the growth inhibition in experiment [1] is 8.55%; in experiment [2], 6.15%; in experiment [3], 3.9%; in experiment [4] it was 6.75%; in experiment [5], -3.3%; in experiment [6], 10.7%.
For `CSCCC(C(=O)O)N(CC1(O)OCC(O)C(O)C1O)N=O` (stereo not given), the growth inhibition in experiment [1] was -18.4%; in experiment [2], -24.6%; in experiment [3] it was -17.6%; in experiment [4], -9.15%; in experiment [5] it was -11.4%; in experiment [6], -11.2%.
Consider `CCN(CC)C(=O)C1CC=CCC1C(=O)O` (stereo not given), for which the growth inhibition in experiment [1] was 41.3%; in experiment [2], 19.3%; in experiment [3], 23.9%; in experiment [4], -38.5%; in experiment [5], 1.85%; in experiment [6], 30.1%.
For `CSc1nnc(SC)s1`, the growth inhibition is -3.3% in experiment [1]; -22.6% in experiment [2]; -18.8% in experiment [3]; 22.9% in experiment [4]; 1.4% in experiment [5]; -9.35% in experiment [6].
Turning to `CC(C)(C)[Si](C)(C)OC1C(=O)C[C@H]2CCCC[C@@H]12` (stereo not given in full), the growth inhibition was -6.75% in experiment [1]; 0.85% in experiment [2]; -1.75% in experiment [3]; 17.1% in experiment [4]; 10.2% in experiment [5]; 22.3% in experiment [6].
For `S=C(NNC(=S)Nc1ccccc1Cl)NNc1ccccc1`, the growth inhibition is 80.8% (active) in experiment [1]; 82.8% (active) in experiment [2]; 93.4% (active) in experiment [3]; 68.2% in experiment [4]; 82.8% (active) in experiment [5]; 88.9% (active) in experiment [6].
Regarding `CCCCN(CCCC)CC(O)c1cc(Cc2ccccc2)nc2c(Cl)cc(Cl)cc12` (stereo not given), the growth inhibition in experiment [1] is 95.3% (active); in experiment [2], 95.5% (active); in experiment [3], 96.8% (active); in experiment [4], 89.8% (active); in experiment [5] it was 95% (active); in experiment [6] it was 96.2% (active).
With `CCN(CC)CCCC(C)Nc1ccnc2ccc3nn(C)nc3c12` (stereo not given), the growth inhibition in experiment [1] was -11.6%; in experiment [2], -4.6%; in experiment [3] it was -15.2%; in experiment [4], 2.25%; in experiment [5], -14%; in experiment [6] it was -14.3%.
`O=[N+]([O-])c1ccc(OC(=S)Oc2ccc([N+](=O)[O-])cc2)cc1`: the growth inhibition in experiment [1] is 3.45%; in experiment [2], -16.7%; in experiment [3], 2.9%; in experiment [4], -4.4%; in experiment [5], -0.05%; in experiment [6], 1.8%.
In the case of `Cc1ccc(S(=O)(=O)N2CCSCCSCCSCCN(S(=O)(=O)c3ccc(C)cc3)CC2)cc1`, the growth inhibition in experiment [1] is 7.05%; in experiment [2] it was -0.8%; in experiment [3], 4.25%; in experiment [4], 15.6%; in experiment [5], -4.1%; in experiment [6], 23.1%.
Regarding `O=C(Nc1cccnc1)c1ccc([N+](=O)[O-])s1`, the growth inhibition in experiment [1] is 11.1%; in experiment [2], 0.6%; in experiment [3] it was 29.3%; in experiment [4], 9.25%; in experiment [5], 11.1%; in experiment [6], 16.1%.
For the molecule `CCOC(=O)Nc1cc2c(c(N)n1)N=C(CN(C)c1ccccc1)CN2`, the growth inhibition was 22.9% in experiment [1]; 6.15% in experiment [2]; 59.5% in experiment [3]; 16.3% in experiment [4]; 35% in experiment [5]; 30.3% in experiment [6].
In the case of `c1ccc(-c2cnc3cccnc3n2)cc1`, the growth inhibition is -2.1% in experiment [1]; -24.7% in experiment [2]; -19.2% in experiment [3]; -36.5% in experiment [4]; -10.1% in experiment [5]; -12.6% in experiment [6].
Consider `Nc1nc(-c2ccccc2)ns1`, for which the growth inhibition in experiment [1] is 4.9%; in experiment [2], -44.1%; in experiment [3], 1.4%; in experiment [4], 8.4%; in experiment [5] it was -17.8%; in experiment [6], -2.3%.
